Assay [1] can be described thus: compound effects on lung adenocarcinoma cell viability – A549, calcein-AM fluorescence, 48 h, basal, profiling panel (AID 1162). Note: test concentration not given here. The following applies: higher = more signal.
A short description of assay [2]: compound effects on differentiated 3T3-L1 adipocyte viability – cell-based, 3T3-L1 adipocytes, calcein-AM fluorescence, 48 h, basal, profiling panel (AID 1163). Note: test concentration not given here. The following applies: 3T3-L1 adipocytes viability, higher = more signal.
The nature of assay [3]: compound effects on hepatocellular carcinoma cell viability – HepG2, calcein-AM fluorescence, 48 h, basal, profiling panel (AID 1164). Note: test concentration not given here. The following applies: higher = more signal.
Assay [4] can be described thus: compound effects on multiple myeloma cell viability – MM1S, calcein-AM fluorescence, 48 h, basal, profiling panel (AID 1165).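 Note: viability of MM1S multiple myeloma cells under basal unstimulated conditions; test concentration not given here.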 The following applies: higher = more signal.
Assay [5] in a line: calcein-AM signal in unstimulated myeloma cells – cell-based, calcein-AM fluorescence, 48 h, PK04 Diversity Set, profiling panel (AID 1166).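 Note: cells grown under basal conditions without added stimulus; test concentration not given here.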 The conditions noted are these: RPMI8226 myeloma viability, higher = more signal.
Assay [6] is described as follows: JC-1 mitochondrial signal, unstimulated HepG2 cells – cell-based, JC-1 fluorescence, 24 h, 100 nL compound, profiling panel (AID 1167). Note: test concentration not given here. The conditions noted are these: HepG2 mitochondrial potential, higher = more signal.
Assay [7] is described as follows: JC-1 mitochondrial signal, unstimulated adipocytes – cell-based, JC-1 fluorescence, 3T3-L1 adipocytes, 24 h, 100 nL compound, profiling panel (AID 1168). Note: test concentration not given here. The following applies: JC-1 mitochondrial fluorescence, higher = more signal, called active from +8 up or from −8 down.
The nature of assay [8]: JC-1 mitochondrial signal, unstimulated myeloma cells – cell-based, JC-1 fluorescence, RPMI8226, 24 h, 100 nL compound, profiling panel (AID 1169). Note: test concentration not given here. The following applies: JC-1 mitochondrial potential fluorescence, higher = more signal.
Assay [9] in a line: JC-1 mitochondrial signal, unstimulated MM1S myeloma – cell-based, JC-1 fluorescence, 24 h, 100 nL compound, profiling panel (AID 1170). Note: test concentration not given here. The conditions noted are these: MM1S mitochondrial potential, higher = more signal.
Assay [10] can be described thus: resazurin metabolic signal in A549 cells – cell-based, resazurin fluorescence, 24 h, PK04 Diversity Set, profiling panel (AID 1171). Note: test concentration not given here. The following applies: A549 viability, higher = more signal, called active from +8 up or from −8 down.
Assay [11] in a line: resazurin metabolic signal in HepG2 cells – cell-based, resazurin fluorescence, 24 h, PK04 Diversity Set, profiling panel (AID 1172). Note: test concentration not given here. The following applies: HepG2 viability, higher = more signal. Background: The colour change of resazurin is a common sign of viable cells or microbes.
Assay [12] is described as follows: budding yeast growth changes without added modifier – OD600, strain BY4716, 24 h, basal condition, primary screen (AID 1173). The following applies: S. cerevisiae BY4716 growth, OD600, 24 h; higher = more signal, called active from +8 up or from −8 down.
Assay [13] is described as follows: viability profiling in MM1S myeloma cells – cell-based, resazurin fluorescence, basal, 24 h, PK04 Diversity Set, profiling panel (AID 1174). Note: test concentration not given here. The conditions noted are these: higher = more signal, called active from +8 up or from −8 down.
Assay [14] has as its target Dihydroorotate dehydrogenase (quinone), mitochondrial (Plasmodium falciparum (isolate 3D7)) (UniProt Q08210). Description: inhibition of P. falciparum DHODH – biochemical, C-terminal His tag, absorbance 600 nm, primary screen (AID 1175).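 Note: recombinant parasite enzyme with a five histidine tag at its C terminus; test concentration not given here.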 The conditions noted are these: PfDHODH enzyme, DCIP absorbance 600 nm; higher = more signal, called active from +8 up or from −8 down.

Assay [15] is described as follows: inhibition of PAO1 biofilm formation – strain PAO1, LB-PBS medium, absorbance 600 nm, primary screen (AID 1176). Note: test concentration not given here. The following applies: P. aeruginosa PAO1 growth/biofilm, A600, 12 h; higher = more signal.
Assay [16] is described as follows: growth modulation of vineyard yeast isolate – strain RM11-1a, OD600, basal, 24 h, primary screen (AID 1177).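 Note: cultures grown under basal conditions with no added stressor; test concentration not given here.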 The conditions noted are these: S. cerevisiae RM11-1a growth, OD600, 24 h; higher = more signal, called active from +8 up or from −8 down.
A short description of assay [17]: growth of efflux-deficient E. coli DRC39 – strain DRC39, OD650, 24 h, E. coli filamentation inducers, primary screen (AID 1178).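 Note: growth measured as culture turbidity by optical density at 650 nm; test concentration not given here.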 The conditions noted are these: E. coli DRC39 acrAB, higher = more signal, called active from +8 up or from −8 down.
Assay [18] is described as follows: growth of efflux-deficient E. coli DRC39 – strain DRC39, OD650, 48 h, E. coli filamentation inducers, primary screen (AID 1179).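 Note: screen aims at cell division blockers that make cells filament.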 The conditions noted are these: E. coli DRC39 delta-acrAB growth, higher = more signal, called active from +8 up or from −8 down.
The nature of assay [19]: viability profiling in RPMI8226 myeloma cells – cell-based, resazurin fluorescence, basal, 24 h, PK04 Diversity Set, profiling panel (AID 1180).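 Note: RPMI8826 multiple myeloma cell line at 5000 cells per well; test concentration not given here.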 The conditions noted are these: higher = more signal.
Assay [20] has as its target E3 ubiquitin-protein ligase XIAP (Homo sapiens) (UniProt P98170). Description: small molecules binding XIAP protein – biophysical, small-molecule microarray, fluorescence 635 nm, primary screen (AID 1181).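 Note: score merges 667 nm emission and signal to noise over triplicate slides.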 The conditions noted are these: higher = more signal.

Calls of active or inactive are those of the source. Unless noted, the rule behind the calls is not given here.

These results are taken from PubChem BioAssay.

Dihydroorotate dehydrogenase (quinone), mitochondrial (Plasmodium falciparum (isolate 3D7)), sequence (Q08210 whole entry, looked up): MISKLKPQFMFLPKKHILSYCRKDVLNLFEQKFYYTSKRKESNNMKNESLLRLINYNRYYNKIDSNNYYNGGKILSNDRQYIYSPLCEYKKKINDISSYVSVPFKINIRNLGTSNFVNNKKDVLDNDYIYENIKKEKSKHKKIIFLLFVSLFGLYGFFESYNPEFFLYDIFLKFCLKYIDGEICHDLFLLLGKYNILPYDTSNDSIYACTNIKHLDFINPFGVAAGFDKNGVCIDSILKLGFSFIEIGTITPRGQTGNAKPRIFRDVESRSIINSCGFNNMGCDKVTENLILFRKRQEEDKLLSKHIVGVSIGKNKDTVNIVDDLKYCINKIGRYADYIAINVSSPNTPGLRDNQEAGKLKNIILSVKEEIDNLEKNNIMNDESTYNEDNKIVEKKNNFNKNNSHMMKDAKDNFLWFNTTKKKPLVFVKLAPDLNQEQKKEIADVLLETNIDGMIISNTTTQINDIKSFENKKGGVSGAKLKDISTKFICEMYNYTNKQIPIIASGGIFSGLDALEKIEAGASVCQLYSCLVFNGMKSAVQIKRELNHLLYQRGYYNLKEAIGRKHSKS
E3 ubiquitin-protein ligase XIAP (Homo sapiens), sequence (P98170 whole entry, looked up): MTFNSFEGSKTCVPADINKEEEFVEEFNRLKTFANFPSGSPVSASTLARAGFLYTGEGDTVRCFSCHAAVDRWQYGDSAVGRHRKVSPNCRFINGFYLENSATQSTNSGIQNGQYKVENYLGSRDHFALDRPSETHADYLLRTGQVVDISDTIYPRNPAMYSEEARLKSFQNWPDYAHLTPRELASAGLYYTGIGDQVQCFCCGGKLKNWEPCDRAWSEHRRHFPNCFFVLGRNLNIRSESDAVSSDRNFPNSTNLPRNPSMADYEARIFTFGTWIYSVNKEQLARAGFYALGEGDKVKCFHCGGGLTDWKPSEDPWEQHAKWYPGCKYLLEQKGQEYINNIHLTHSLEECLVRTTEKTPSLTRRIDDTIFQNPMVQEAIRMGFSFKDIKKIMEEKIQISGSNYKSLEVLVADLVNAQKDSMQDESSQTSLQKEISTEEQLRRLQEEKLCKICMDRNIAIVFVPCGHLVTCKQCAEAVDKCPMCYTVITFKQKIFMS

As for `O=C1[C@H]2[C@H]3[C@H](O)[C@H](O)CC(=NOC[C@@H](O)COCc4ccco4)[C@@H]3CC[C@H]2C(=O)N1C1CCCCC1`, the z-score was 0.0095 in [1]; 0.272 in assay [2]; 0.444 in assay [3]; 0.0224 in assay [4]; -0.002 in assay [5]; -0.82 in assay [6]. Besides, the z-score was -0.181 (inactive) in assay [7]; -0.422 in assay [8]; -0.891 in assay [9]; 0.014 (inactive) in [10]; -0.31 in [11]; 0.446 (inactive) in [12]. Further, the z-score is -0.226 (inactive) in [13]; 0.0457 (inactive) in [15]; 0.153 (inactive) in [16]; 0.326 (inactive) in assay [17]; 0.132 (inactive) in assay [18]; -0.415 in assay [19]. In addition, the composite z-score in assay [14] was -0.308 (inactive); in assay [20], -0.28.
As to `CO[C@@H]1C=CCC(=O)N[C@@H](C)C(=O)OC[C@@H](NS(=O)(=O)c2ccc(C)cc2)[C@H](C)C=CCC(=O)OC[C@H]1C`, the z-score in [1] is -0.533; in assay [2], 0.37; in [3], 0.495; in assay [4], -0.0903; in assay [5], -0.431; in assay [6], 0.0105. Besides, the z-score was 0.0826 (inactive) in assay [7]; -0.782 in assay [8]; 0.301 in [9]; 0.179 (inactive) in assay [10]; -0.0689 in [11]; -0.872 (inactive) in [12]. Besides, the z-score in assay [13] was -0.0213 (inactive); in assay [15], -0.212 (inactive); in assay [16], -0.876 (inactive); in assay [17] it was 0.0721 (inactive); in assay [18], -0.418 (inactive); in assay [19], 0.135. In addition, the composite z-score in [14] was -0.165 (inactive); in assay [20] it was 0.201.
As for `CC(=O)OC[C@H]1O[C@H](CC=NO[C@@H](C)c2cn([C@H](CO)Cc3ccccc3)nn2)C=C[C@@H]1OC(C)=O`, the z-score in [1] was -1.04; in assay [2], -0.0628; in assay [3] it was -0.453; in assay [4] it was 0.548; in assay [5], -0.812; in assay [6], -0.174. Besides, the z-score was -0.538 (inactive) in assay [7]; 0.15 in [8]; -0.76 in assay [9]; 0.095 (inactive) in assay [10]; -0.462 in assay [11]; -0.305 (inactive) in [12]. The z-score in assay [13] was 0.0157 (inactive); in assay [15], -0.88 (inactive); in [16], -0.793 (inactive); in assay [17], -0.645 (inactive); in assay [18], -1.36 (inactive); in assay [19], 0.205. Besides, the composite z-score in assay [14] is -2.87 (inactive); in assay [20] it was -0.434.
`CC(C)=CCCC(C)=CCON=C1C[C@@H](O)[C@@H](O)[C@@H]2[C@@H]3C(=O)N(C4CCCCC4)C(=O)[C@@H]3CC[C@H]12`: the z-score in [1] was -0.529; in assay [2], -0.735; in assay [3] it was -0.0977; in [4], -2.9; in [5] it was -0.201; in assay [6] it was -1.47. The z-score is -0.444 (inactive) in assay [7]; -0.467 in [8]; -1.4 in [9]; -0.587 (inactive) in assay [10]; -0.346 in [11]; -0.339 (inactive) in assay [12]. Besides, the z-score in assay [13] was -2.69 (inactive); in assay [15], -0.437 (inactive); in assay [16], 0.577 (inactive); in [17], 0.354 (inactive); in assay [18], 0.683 (inactive); in assay [19], -1.7. Further, the composite z-score in assay [14] was 0.235 (inactive); in assay [20] it was -0.111.
Take `O=C1[C@H]2[C@H]3[C@H](O)[C@H](O)CC(=NOCc4ccccc4)[C@@H]3CC[C@H]2C(=O)N1c1cccc(Oc2ccccc2)c1`: the z-score in [1] was 0.794; in assay [2], -0.746; in assay [3] it was -0.505; in assay [4], 0.213; in [5] it was 0.3; in [6] it was -0.231. Also, the z-score in assay [7] was -0.145 (inactive); in assay [8], 0.542; in assay [9] it was -1.68; in assay [10], -0.227 (inactive); in assay [11], 0.363; in assay [12] it was 0.204 (inactive). For the same compound, the z-score in assay [13] is -0.857 (inactive); in assay [15], 0.741 (inactive); in assay [16], 0.056 (inactive); in assay [17] it was 0.796 (inactive); in assay [18], 1.4 (inactive); in assay [19], 0.173. The composite z-score in assay [14] is -0.0818 (inactive); in assay [20] it was -0.15.
`CC(CCN1CCCc2nc(C)c(C)cc21)=NO[C@H](C)c1cn([C@H](CO)Cc2ccccc2)nn1`: the z-score in assay [1] was -0.385; in assay [2] it was 0.849; in [3] it was -0.456; in assay [4] it was -0.0916; in assay [5] it was -1.88; in assay [6], 0.0197. Also, the z-score in assay [7] is -2.16 (inactive); in [8], 0.136; in [9] it was 0.859; in assay [10] it was -0.254 (inactive); in assay [11], -0.325; in assay [12], 0.454 (inactive). In addition, the z-score in [13] was 0.307 (inactive); in [15] it was -0.291 (inactive); in assay [16], 0.512 (inactive); in assay [17] it was -0.801 (inactive); in [18], -0.922 (inactive); in assay [19] it was 0.0883. The composite z-score in [14] is 1.27 (inactive); in [20], 0.0015.
